Source: PubChem (National Center for Advancing Translational Sciences (NCATS))
Hits are enriched below; roughly 0.88% of the tested compounds scored in any of these assays.
TRHR ag – agonists of human TRH receptor. P34981. TRHR cells, calcium flux fluo-8, FDSS agonist mode. activation, % at 2 µM. hit rate 0.18% among 360,000. AID 493084; in the data active = activation above about 30%; note: 0% is about no effect
Target sequence (P34981 whole entry, looked up): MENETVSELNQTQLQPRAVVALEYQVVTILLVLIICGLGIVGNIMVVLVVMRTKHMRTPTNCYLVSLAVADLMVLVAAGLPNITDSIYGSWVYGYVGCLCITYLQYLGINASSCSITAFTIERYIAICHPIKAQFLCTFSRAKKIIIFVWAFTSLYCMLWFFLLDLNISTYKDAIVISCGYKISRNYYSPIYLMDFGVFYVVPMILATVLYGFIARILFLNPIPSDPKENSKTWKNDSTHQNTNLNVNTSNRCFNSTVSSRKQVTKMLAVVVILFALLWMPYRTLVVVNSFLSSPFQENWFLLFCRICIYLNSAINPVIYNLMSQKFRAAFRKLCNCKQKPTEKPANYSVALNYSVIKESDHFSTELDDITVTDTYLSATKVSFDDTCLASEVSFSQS
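Agonist-mode FDSS calcium read (Ex 480/Em 530, 1 s cycles) in 1536-well TRHR cells with fluo-8 dye, after 10-cycle baseline and 23 nL compound addition; TRH at EC20 (10 nM final) added afterwards for the enhancer phase.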
TRHR PAM – allosteric enhancers of human TRH receptor; AID 493056; enhancement, % at 2 µM; P34981; hit rate 0.66% among 360,000; TRHR cells, fluo-8 calcium fluorescence, EC20 TRH enhancement; in the data active = enhancement above about 30%; note: 0% is about no effect
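TRHR-expressing cells loaded with fluo-8 calcium dye were read kinetically (ex 480/em 530) during compound addition, then stimulated with an EC20 of TRH (10 nM final). Enhancement of the Gq-mediated intracellular calcium response was scored.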
IL2 activator – IL-2 activation. activation, % (series mostly up to about 46 µM). IL-2 activation reporter assay, cell-based qHTS; stimulated with anti-CD3/CD4/CD28 beads; in transgenic mouse T cells. AID 652025. hit rate 0.065% among 360,000; in the data active = activation above about 50%; inconclusive = mostly about 30% to 49%; note: 0% is about no effect
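First, unstimulated transgenic mouse T cells were exposed to compound for 60 min. Next, anti-CD3/anti-CD4-coated beads with anti-CD28 were added. Finally, after 18 h at 37 degrees C, EGFP and DsRed were imaged.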
MBNL1-CUG inh – inhibitors of human MBNL1 binding to CUG repeat RNA; TR-FRET MBNL1-His/biotin-(CUG)12 binding, 665/545 ratio; hit rate 0.036% among 280,000; Potency, µM (top dose mostly 57.5 µM), without a hit: at the highest dose activity change, negative = inhibition, usual class: inhibitors; AID 2675; active = well fitted inhibition curve with a large enough effect in the signal ratio, with a control signal flat, not every such curve was filed as active; inconclusive = small, poorly fitted or top-dose-only effect, or effect the other way, or a change in a side signal; inactive = no such curve, though single readings can be large or run the other way; the % refers to the signal ratio; note: potency is the fitted concentration of half-maximal effect; % is set by controls: 0 for no effect and ±100 for the full control effect
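TR-FRET readout: Ex 340 nm, 665/545 nm emission ratio, normalized to buffer-only (basal) and MBNL1-(CUG)12 controls. Complex of MBNL1-His with Biotin-(CUG)12, compounds 92 nM–58 uM, incubated 60 min at room temperature.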
Epigenetic reg – regulators of epigenetic silencing causing reporter derepression in mouse cells; murine LDR cells, GFP reporter derepression, 30 h; Potency, µM (top dose mostly 53.9 µM), for inactives: top-dose GFP activation, hits mostly activators; hit rate 0.2% among 280,000; AID 1865; note: potency is the fitted concentration of half-maximal effect; % of control where 0% means no effect; nearly all actives have a fitted effect of over 60% in size
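Murine LDR cells bearing a silenced CMV-driven GFP reporter were exposed to compound for 30 h at 37 C. After PBS washes, GFP-positive cells (20-120 um objects) counted by laser-scanning microplate cytometry.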
CBFb-RUNX1 inh – CBF-beta/RUNX1 interaction disruption; Q01196+Q13951; AlphaScreen CBFb-His/RUNX1-biotin binding, biochemical; Potency, µM (titrated, usually from 59.8 µM), inactives show at the top dose activity, negative = inhibition, hits mostly inhibitors; 230,000 tested, under 10 active; AID 1477; note: % of control where 0% means no effect
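Proteins preincubated together for 20 min at RT before compound addition; 15 min later, nickel and streptavidin beads were added and left 90 min prior to AlphaScreen measurement.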
Starred values were filed as active, the others as inactive; ? = inconclusive; nt = not tested or not shown; ! = repeats disagree; [ ] = remark or other dose. Unless noted, calls come from the whole dose curve; as a rule, active = well fitted curve in the direction sought with a large enough effect; inconclusive = small, poorly fitted or top-dose-only effect, or another doubt; inactive = no such curve, though single readings can be large; an effect the other way counts as inactive or inconclusive.

SMILES | TRHR ag | TRHR PAM | IL2 activator | MBNL1-CUG inh | Epigenetic reg | CBFb-RUNX1 inh
CCCCOc1ccc(C(=O)Nc2ccc3c(c2)N(C(C)=O)CCC3)cc1 | -1 | -7 | nt | nt | -4% | nt
CSc1nnc(N2C(=O)C(O)=C(C(=O)c3ccco3)C2c2cccc(Cl)c2)s1 (stereo unspecified) | 16 | 0 | 1 | ? | nt | nt
COc1cc(C(=O)n2nc(C)cc2C)ccc1O | 0 | 38* | 0 | -8% | -1% | 1%
c1ccc2c(c1)oc1c(NCC3CCCO3)ncnc12 (stereo unspecified) | 0 | 37* | -3 | -9% | 0% | 7%
CC(OC(=O)c1c2c(nc3ccccc13)/C(=C\c1ccc3c(c1)OCO3)CCC2)C(=O)Nc1ccc(S(N)(=O)=O)cc1 (stereo unspecified) | 96* | 1 | 0 | 33% | -1% | 21%
CCCCCCc1cc2cc(-c3nnc(-c4ccccc4O)o3)c(=O)oc2cc1O | 147* | 51* | 0 | -4% | 6.3µM* | 7%
CC(=O)N1CCCc2cc(S(=O)(=O)N3CCC(C(=O)NCc4ccc(N(C)C)cc4)CC3)ccc21 | 0 | 39* | nt | nt | 0% | nt
CCCCCCn1c(=O)[nH]c2nc3cc(N)ccc3nc2c1=O | 130* | 31* | 11 | ? | ? | 0%
CCC(C)(C)NC(=O)C(c1cccs1)N(CC1CCCO1)C(=O)Cn1nnc2ccccc21 (stereo unspecified) | -1 | 38* | 2 | 0% | -1% | 2%
Cc1ccccc1Nc1nc(N)nc(COC(=O)CCS(=O)(=O)c2ccccc2)n1 | -1 | 1 | -3 | 7% | 0% | -25%
O=C(COC(=O)c1cc(S(=O)(=O)N2CCCCC2)ccc1N1CCOCC1)NCCc1ccc(F)cc1 | 0 | 31* | -2 | -5% | -4% | 26%
Cc1cc2c(s1)c1cnn(Cc3cccc(C(F)(F)F)c3F)c(=O)c1n2C | 0 | -3 | nt | nt | nt | nt
CCC1=C(c2ccc(C)cc2)S(=O)(=O)N=C1N1CCC(C(=O)NCc2ccc(N(C)C)cc2)CC1 | 0 | 1 | nt | nt | 1% | nt
CCOC(=O)C1=C(C)NC2=C(C(=O)CCC2)C1c1ccc(O)c(OCC)c1 (stereo unspecified) | 0 | 34* | 0 | 19% | -2% | 2%
CC(C)CN(c1ccccc1)S(=O)(=O)c1nnc(NC(=O)C2CCCCC2)s1 | 0 | -6 | nt | nt | 28µM* | nt
O=C1S/C(=C\c2ccc(N3CCOCC3)o2)C(=O)N1Cc1c(F)cccc1Cl | 27 | -6 | -4 | -1% | 8.9µM* | -9%
CC(C)CSc1nnc(-c2ccccc2)c(-c2ccccc2)n1 | 1 | 0 | nt | nt | 0% | nt
Cc1nn(CCCC(=O)NCc2ccc(F)cc2)c(C)c1[N+](=O)[O-] | -1 | 30* | 2 | nt | 2% | -9%
CCOc1ccccc1NC(=O)N1CCN(Cc2cc(=O)n3nc(-c4ccc(C)cc4)sc3n2)CC1 | 0 | 7 | nt | nt | -2% | nt
COC1=CC(=Cc2c(N)n3nc(CC(=O)N4CCOCC4)sc3nc2=O)C=C(OC)C1=O | 0 | 8 | -5 | ? | nt | nt
O=C(CNC(=O)c1ccc2ccccc2c1)OC(C(=O)Nc1cc(C(F)(F)F)ccc1Cl)c1ccccc1 (stereo unspecified) | 3 | -11 | nt | nt | nt | nt
O=S(=O)(c1ccc(Cl)cc1)c1nc(-c2cccc(Br)c2)oc1NCc1ccccc1 | 1 | 31* | nt | nt | -1% | nt
CCSc1cc(N2CCCC2)nc(-c2cccc(C)c2)n1 | -1 | 31* | -2 | ? | -1% | -8%
COc1cccc(C(=O)NCCc2csc3nc(-c4ccccc4F)nn23)c1OC | 0 | 35* | nt | nt | 0% | nt
COc1ccc(Cl)cc1NC(=O)Cn1c(=O)n(Cc2cccs2)c(=O)c2cccnc21 | 1 | -4 | nt | nt | 4% | nt
SMILES | TRHR ag | TRHR PAM | IL2 activator | MBNL1-CUG inh | Epigenetic reg | CBFb-RUNX1 inh
CCN=C1S/C(=C\c2ccc(N3CCOCC3)cc2C)C(=O)N1CC | 1 | 2 | -2 | nt | 0% | 8%
O=C(CSc1nc(-c2ccccc2)c2ccccc2n1)Nc1ccc(F)cc1 | 1 | 3 | nt | nt | -2% | nt
O=C(Nc1ccc(Br)cc1)c1ccc2ncsc2c1 | 0 | 8 | 0 | 45% | nt | nt
CCOc1ccc(NC(=O)/C(C#N)=C/c2ccc(N3CCCC3)c(C)c2)cc1 | 32* | 9 | 270* | 276% | 1% | 5%
Cc1c(CCOC(=O)CC23CC4CC(CC(C4)C2)C3)sc[n+]1Cc1ccccc1 | 0 | 2 | 3 | -5% | 0% | 2%
O=C(Nc1cccc2ncccc12)c1ccc(F)cc1 | 1 | -6 | 1 | nt | 0% | -5%
Cc1cccc2cncc(OCc3nnc(SC(F)F)n3C)c12 | 0 | 41* | 1 | 6% | 1% | 4%
O=C1CC(c2nc3ccccc3[nH]2)CN1c1ccccc1 (stereo unspecified) | -1 | 31* | 0 | -1% | 0% | 9%
CCn1c(CN2CCN(c3cccc(Cl)c3)CC2)nc2c1c(=O)[nH]c(=O)n2C | -2 | 11 | nt | nt | -2% | nt
N#C/C(=C\c1cc(Br)c(O)c(Br)c1)c1nc2ccccc2c(=O)[nH]1 | 78* | 20 | nt | nt | 6% | nt
O=C(CN1N=C(c2ccc(Cl)cc2)CCC1=O)NCCc1ccc(Cl)cc1 | 0 | -1 | nt | nt | 0% | nt
Cc1ccc(NC(=O)C2CCN(S(C)(=O)=O)CC2)cc1 | 0 | 4 | 0 | 0% | 3% | 2%
CCCCN(C)C(=O)C1CCC(CNS(=O)(=O)c2ccc(Cl)cc2)CC1 (stereo unspecified) | -1 | -8 | nt | nt | -1% | nt
COc1ccc(-c2cc(C(F)(F)F)c3c(N)c(C(=O)NCCSC)sc3n2)cc1 | 23 | -2 | 119* | 20% | nt | nt
Cc1cc2nc3c(=O)n(C4CCCCC4)c(=O)[nH]c3nc2cc1N | 119* | 16 | 4 | ? | 1% | 4%
Cc1ccc(NC(=O)Nc2csc3c2CCCC3)c(C)c1 | 0 | 4 | nt | nt | 5% | nt
COc1ccc(/C=N/NC(=O)c2ccccc2)cc1CN1CCN(c2ccc(F)cc2)CC1 | 0 | 0 | -1 | -3% | -1% | -3%
CC1=C(C(N)=O)C(c2cccc(Br)c2)n2nc(SCc3ccccc3Cl)nc2N1 (stereo unspecified) | 0 | -5 | nt | nt | 1% | nt
CCCCC/C=C\C/C=C\C/C=C\C/C=C\CCCC(=O)O[C@H](COCCCCCCCCCCCCCCCC)COP(=O)([O-])OCC[N+](C)(C)C | nt | nt | nt | nt | 12% | 13%
